# Laboratory results published in PubChem BioAssay (NCI).
# About 83,000 compounds went through this panel and 20% of them were active in at least one assay; those are over-represented in the sample as a whole.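 Single-concentration screen, 48 h exposure, 96-well plates. Endpoint: percent growth. Below 10 = active.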 A number with no mark means an inactive call. The source made the active and inactive calls.
# Legend:
# Assay in all cases: NCI-60 one-dose screen, 48 h (100 = growth as untreated, 0 = no growth, -100 = all killed)
# Details in all cases: 10 µM unless noted
# SK-MEL-2 melanoma = tested on: SK-MEL-2 melanoma
# EKVX NSCLC = tested on: EKVX NSCLC
# TK-10 renal = tested on: TK-10 renal
# ACHN renal = tested on: ACHN renal
# CAKI-1 renal = tested on: CAKI-1 renal
# A498 renal = tested on: A498 renal
# CCRF-CEM leukemia = tested on: CCRF-CEM leukemia
# MOLT-4 leukemia = tested on: MOLT-4 leukemia
# UO-31 renal = tested on: UO-31 renal
Compound,growth (SK-MEL-2 melanoma),growth (EKVX NSCLC),growth (TK-10 renal),growth (ACHN renal),growth (CAKI-1 renal),growth (A498 renal),growth (CCRF-CEM leukemia),growth (MOLT-4 leukemia),growth (UO-31 renal)
CCOC(=O)c1ccc2[nH]c(O)c(C(=Nc3ccc(N(C)C(=O)CN4CCN(C)CC4)cc3)c3ccccc3)c2c1,-59.2% (active),-3.53% (active),-70% (active),2.92% (active),-0.635% (active),-59.9% (active),4.58% (active),-14% (active),
O=C1/C(=C/c2ccc(F)cc2)COc2ccc(O)c(O)c21,74.8%,51.4%,17.8%,-67.1% (active),9.04% (active),105%,3.39% (active),4.21% (active),-96.9% (active)
O=[N+]([O-])C1C(c2ccccc2)C12c1ccccc1-c1ccccc12 (configuration not stated),-1.42% (active),77.9%,23.2%,29.6%,34.6%,-12.8% (active),-12.1% (active),-17.1% (active),28.3%
C1=CN2CC(c3ccccc3)=NNC2c2ccccc21 (configuration not stated),89.7%,73.4%,120%,85.7%,65.2%,104%,88.3%,40.2%,53.8%
O=c1c2cc(-c3ccccc3)sc2nc2sc(-c3ccccc3)nn12,107%,97.4%,84%,117%,102%,61.3%,104%,102%,94.2%
C=C(C)[C@@H]1CC[C@]2(C(=O)O)CC[C@]3(C)[C@H](CC[C@@H]4[C@@]5(C)C[C@@H](Cc6cn(CCO[C@@H]7O[C@H](COC(C)=O)[C@H](OC(C)=O)[C@H](OC(C)=O)[C@H]7OC(C)=O)nn6)[C@H](O)C(C)(C)[C@@H]5CC[C@]43C)[C@@H]12,67.2%,72%,79.3%,86%,73.2%,70.3%,69.2%,50.6%,81.6%
COc1ccc(-c2nc(/C=C3\SC(=NCc4ccccc4)NC3=O)c3ccccn23)cc1,-31.6% (active),58%,-52.4% (active),-28.3% (active),3.18% (active),-7.6% (active),16.2%,11.1%,-47.2% (active)
COc1cccc([C@H]2c3[nH]c4ccccc4c3C[C@H]3C(=O)N(CCCCCCC(=O)NO)CC(=O)N23)c1,60.1%,82.6%,87.6%,69.1%,75.1%,75.6%,14%,18.5%,62.5%
C#Cc1cccc(Nc2ncnc3ccc(-c4cncc(NS(C)(=O)=O)c4)cc23)c1,-39.7% (active),4.65% (active),-3.64% (active),33.2%,54.9%,-10.7% (active),14%,-28.3% (active),38.4%
CS(=O)(=O)Nc1cc(-c2ccc3ncnc(Nc4c(Cl)ccc5c4OCO5)c3c2)cnc1Cl,-65.7% (active),-34.1% (active),-59.4% (active),11.7%,-30.4% (active),-65.3% (active),11.9%,-15.1% (active),-71.4% (active)
CCCCNc1ccc(C#N)c(OCCN(CC)CC)c1,105%,98.7%,108%,101%,98.6%,117%,94.8%,88.2%,84.6%
Cn1c(=O)c2[nH]c(N/N=C/c3ccccc3Br)nc2n(C)c1=O,120%,128%,82.8%,105%,93.4%,92.9%,104%,98.3%,92.4%
O=C1C(Cl)=C(Oc2ccccc2)C(=O)c2ccccc21,73.4%,87.2%,49.4%,26.6%,76.9%,98.7%,8.95% (active),57.4%,
CCN1C(=O)N(CC)C2C1NN=c1s/c(=C\c3cccc([N+](=O)[O-])c3)c(=O)n12 (configuration not stated),43.4%,50.5%,69.6%,32.9%,25.7%,13%,10.8%,15.6%,41.1%
COc1ccccc1Nc1nc2c(s1)C1=CC[C@H]3[C@@H]4CC[C@H]([C@H](C)CCCC(C)C)[C@@]4(C)CC[C@@H]3[C@@]1(C)CC2,115%,105%,117%,104%,90.5%,132%,109%,104%,73.5%
N#C/C(=C\c1ccc(-c2ccc(Cl)cc2)o1)C(=O)Nc1ncc(Cc2ccc(Cl)cc2)s1,95.4%,33.7%,19.8%,5.97% (active),39.1%,69.9%,41.4%,78.3%,
C=CC(=O)NCc1ccc(Nc2nccc(-c3ccc(N4CCCC4)c(C#N)c3)n2)cc1,35.8%,62.8%,37.3%,20.4%,-1.86% (active),54%,49.1%,20%,17.5%
COc1ccc(/C=C2\C(=O)N=C3N2NC(c2cc(Br)ccc2O)C=C(C)N3c2ccccc2)cc1 (configuration not stated),104%,105%,118%,99%,96.5%,94.1%,99.8%,97.4%,81.6%
CC1(C)CC[C@]2(C(=O)O)CC[C@]3(C)C(=CC[C@@H]4[C@@]5(C)C/C(=C/O)C(=O)C(C)(C)[C@@H]5CC[C@]43C)[C@@H]2C1,104%,88.6%,58.1%,20%,48.6%,85.6%,16.3%,7.85% (active),57.7%
CCCCN1C(=O)/C(=c2\sc3n(c2=O)C2C(NN=3)N(CC)C(=O)N2CC)c2ccccc21 (configuration not stated),21.9%,52.1%,55.9%,23.9%,18.1%,-2.15% (active),7.34% (active),11.1%,18.4%
Cc1ccc2c(n1)C(=O)c1[nH]c3ccccc3c1C2=O,64.2%,43.7%,115%,49.2%,56.4%,69.2%,55.9%,35.1%,50.5%
COc1cc(OC)c2sc(-c3ccc(-n4cncc4-c4ccc(OC)c(OC)c4)cc3)nc2c1,33.5%,54.7%,71.9%,38.7%,8.81% (active),56.3%,53.2%,33.6%,25.5%
O=C(CCc1nnc(Cn2cnc3nc[nH]c3c2=O)o1)c1nc2ncccc2[nH]1,103%,102%,96.9%,105%,92.2%,94.8%,90.5%,103%,80.8%
CO[C@]12C=C/C(=C(/C(=O)OCc3cccnc3)C(=O)CCCCCCCC[C@@]3(OC)C=C/C(=C(/C(=O)OCc4cccnc4)C(=O)CCCCCCCC1)O3)O2,21.4%,12.8%,39%,-19.3% (active),22.9%,1.93% (active),1.38% (active),-2.22% (active),-10.7% (active)
C=C(C)[C@@H]1CC[C@]2(C(=O)N3CCN(C)CC3)CC[C@]3(C)[C@H](CC[C@@H]4[C@@]5(C)CC(=C/c6ccncc6)/C(=N/O)C(C)(C)[C@@H]5CC[C@]43C)[C@@H]12,83.8%,84.6%,85.2%,75.9%,63.8%,96.8%,57.9%,33.9%,45.5%
CC(C)(C)n1cc(-c2ccnc(NCCCNS(=O)(=O)c3ccc(F)cc3)c2)c(-c2cccc(F)c2)n1,88.4%,57.3%,97.7%,61.4%,53.6%,70.2%,49.1%,41.7%,50.3%
CN(C)CCCn1c2c(c3ncccc3c1=O)C(=O)c1ccccc1-2,81.8%,81.7%,52.3%,15.2%,52.7%,57.5%,50.4%,17.3%,32%
Cc1ccc(S(=O)(=O)N2CCCC2CO)cc1 (configuration not stated),96.3%,101%,101%,89.3%,85.6%,65.7%,68.5%,98.8%,94.2%
COc1ccc(NC(=O)c2sc3nc(C)c(C(=O)/C=C/c4cccc(OC)c4)cc3c2N)cc1,42.9%,93.5%,82.2%,52.3%,32.9%,14.3%,7.32% (active),33.1%,
